From PubChem BioAssay (EPA / NIEHS)
Active and inactive are the calls of the source. Rule for the calls: active = hit-call score of the fitted dose curve at least 0.9, where 1 is the maximum; inactive = score below 0.9.

What was measured:
[1] = BSK_hDFCGF_SRB: Viability Assessment in the BioMAP Diversity Plus: hDFCGF Assay (AID 2283061); settings: primary human foreskin fibroblasts;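 note: cells exposed to compound for 24 h before the read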
Summary of the method: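 SRB-based viability read on primary human skin fibroblasts at 24 h: TCA fixation, 0.1% dye, 560 nm. Gain or loss of signal is fitted against the DMSO negative control.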

[2] = read-out: TIMP metallopeptidase inhibitor 1 (TIMP1), TIMP1 (gene 7076); assay: BSK_hDFCGF_TIMP1: BioMAP Diversity Plus: hDFCGF Assay for TIMP metallopeptidase inhibitor 1 (TIMP1) Biomarker Activity (AID 2283062); settings: primary human foreskin fibroblasts; actives raise or lower the signal
Summary of the method: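 Bidirectional curve fitting against DMSO baseline yielded this endpoint, based on ELISA detection of TIMP-1 in primary human foreskin fibroblasts exposed to compound for 24 h.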

[3] = read-out: Monokine induced gamma interferon (MIG), CXCL9 (gene 4283); assay: BSK_hDFCGF_MIG: BioMAP Diversity Plus: hDFCGF Assay for Monokine induced gamma interferon (MIG) Biomarker Activity (AID 2283063); settings: primary human foreskin fibroblasts; actives raise or lower the signal
Summary of the method: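 Endpoint derived by bidirectional fitting relative to DMSO; MIG quantified via ELISA in primary human foreskin fibroblasts harvested 24 h after dosing.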

[4] = read-out: Matrix Metallopeptidase 1 (MMP1), MMP1 (gene 4312); assay: BSK_hDFCGF_MMP1: BioMAP Diversity Plus: hDFCGF Assay for Matrix Metallopeptidase 1 (MMP1) Biomarker Activity (AID 2283064); settings: primary human foreskin fibroblasts; actives raise or lower the signal
Summary of the method: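 hDFCGF primary fibroblasts (human foreskin); chemical added; 24 h; MMP1 by ELISA; bidirectional fit vs DMSO.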

[5] = read-out: Vascular cell adhesion molecule 1 (VCAM1), VCAM1 (gene 7412); assay: BSK_hDFCGF_VCAM1: BioMAP Diversity Plus: hDFCGF Assay for Vascular cell adhesion molecule 1 (VCAM1) Biomarker Activity (AID 2283065); settings: primary human foreskin fibroblasts; actives raise or lower the signal;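 for AC50: VCAM-1 protein level quantified by ELISA after 24 h chemical exposure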
Summary of the method: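 Measured after 24 h chemical treatment of primary human skin fibroblasts, VCAM-1 was detected by ELISA and concentration-response analysed in both directions versus DMSO vehicle.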

[6] = read-out: Plasminogen activator inhibitor-1 (PAI1), SERPINE1 (gene 5054); assay: BSK_hDFCGF_PAI1: BioMAP Diversity Plus: hDFCGF Assay for Plasminogen activator inhibitor-1 (PAI1) Biomarker Activity (AID 2283066); settings: primary human foreskin fibroblasts; actives raise or lower the signal
Summary of the method: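 Primary dermal fibroblasts (human foreskin), hDFCGF system; compound 24 h; PAI-1 by ELISA; bidirectional fit vs DMSO control.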

[7] = read-out: Intercellular Adhesion Molecule 1 (ICAM1), ICAM1 (gene 3383); assay: BSK_KF3CT_ICAM1: BioMAP Diversity Plus: KF3CT Assay for Intercellular Adhesion Molecule 1 (ICAM1) Biomarker Activity (AID 2283067); settings: primary human keratinocytes with fibroblasts; actives raise or lower the signal
Summary of the method: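 Bidirectional curve fitting against a DMSO baseline was applied to ICAM-1 ELISA signal from primary human skin co-cultures harvested 24 h after treatment, with SRB staining of parallel wells for overt cytotoxicity.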

[8] = read-out: Interferon-gamma inducible Protein 10 (IP10), CXCL10 (gene 3627); assay: BSK_KF3CT_IP10: BioMAP Diversity Plus: KF3CT Assay for Interferon-gamma inducible Protein 10 (IP10) Biomarker Activity (AID 2283068); settings: primary human keratinocytes with fibroblasts; actives raise or lower the signal
Summary of the method: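 ELISA read-out of IP-10 after 24 h chemical dosing of human skin primary co-culture (keratinocytes, foreskin fibroblasts). Gain or loss of signal relative to DMSO, bidirectional curve fit.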

[9] = BSK_KF3CT_SRB: Viability Assessment in the BioMAP Diversity Plus: KF3CT Assay (AID 2283069); settings: primary human keratinocytes with fibroblasts;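 note: total protein by sulforhodamine B staining as a cytotoxicity measure; read 24 h after compound addition; fitted for both signal gain and loss against DMSO baseline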
Summary of the method: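 Keratinocytes co-cultured with foreskin fibroblasts (human primary); chemical added, 24 h; fix 10% TCA, stain 0.1% SRB, A560. Bidirectional fit vs DMSO.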

[10] = read-out: Interleukin-1 alpha (IL1a), IL1A (gene 3552); assay: BSK_KF3CT_IL1a: BioMAP Diversity Plus: KF3CT Assay for Interleukin-1 alpha (IL1a) Biomarker Activity (AID 2283070); settings: primary human keratinocytes with fibroblasts; actives raise or lower the signal
Summary of the method: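 Chemicals were dosed onto co-cultured human keratinocytes and foreskin fibroblasts, IL-1a was quantified by ELISA at 24 h, and activity was fitted in both directions relative to DMSO controls.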

[11] = read-out: Transforming growth factor beta 1 (TGFb1), TGFB1 (gene 7040); assay: BSK_KF3CT_TGFb1: BioMAP Diversity Plus: KF3CT Assay for Transforming growth factor beta 1 (TGFb1) Biomarker Activity (AID 2283072); settings: primary human keratinocytes with fibroblasts; actives raise or lower the signal
Summary of the method: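 Primary human skin cells (keratinocytes, foreskin fibroblasts) were co-cultured, exposed to test chemical and sampled at 24 h. TGF-b1 levels were measured by ELISA and fitted bidirectionally relative to DMSO.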

[12] = read-out: C-C motif chemokine 2 (Homo sapiens) (UniProt P13500); assay: BSK_KF3CT_MCP1: BioMAP Diversity Plus: KF3CT Assay for Monocyte Chemoattractant Protein 1 (MCP1/CCL2) Biomarker Activity (AID 2283073); settings: primary human keratinocytes with fibroblasts; actives raise or lower the signal
Summary of the method: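 Biomarker MCP-1 is measured by ELISA in primary human keratinocytes co-cultured with foreskin fibroblasts, 24 h after chemical treatment; DMSO serves as the negative control and activity baseline.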

[13] = read-out: Matrix Metallopeptidase 9 (MMP9), MMP9 (gene 4318); assay: BSK_KF3CT_MMP9: BioMAP Diversity Plus: KF3CT Assay for Matrix Metallopeptidase 9 (MMP9) Biomarker Activity (AID 2283074); settings: primary human keratinocytes with fibroblasts; actives raise or lower the signal;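 for AC50: MMP9 protein level quantified by ELISA in the co-culture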
Summary of the method: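 Human keratinocyte/foreskin fibroblast co-culture; compound added; 24 h; MMP-9 by ELISA; bidirectional fit vs DMSO baseline.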

[14] = read-out: urokinase plasminogen activator (uPA), PLAU (gene 5328); assay: BSK_KF3CT_uPA: BioMAP Diversity Plus: KF3CT Assay for urokinase plasminogen activator (uPA) Biomarker Activity (AID 2283075); settings: primary human keratinocytes with fibroblasts; actives raise or lower the signal
Summary of the method: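 ELISA readout of uPA, analyzed for signal gain or loss relative to DMSO, from a human primary keratinocyte–foreskin fibroblast co-culture measured 24 h after chemical treatment.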

CD40, CD40 (gene 958) = assay: BSK_LPS_CD40: BioMAP Diversity Plus: LPS Assay for CD40 Biomarker Activity (AID 2283076); settings: primary human HUVEC with PBMC; actives raise or lower the signal
Summary of the method: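 Using a multiplexed primary human co-culture (umbilical vein endothelium plus PBMC), CD40 was read by ELISA 24 h after dosing, with cytotoxicity tracked by sulforhodamine B staining of parallel cultures and activity fitted bidirectionally versus DMSO.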

[15] = read-out: E-selectin (Homo sapiens) (UniProt P16581); assay: BSK_LPS_Eselectin: BioMAP Diversity Plus: LPS Assay for Eselectin Biomarker Activity (AID 2283077); settings: primary human HUVEC with PBMC; actives raise or lower the signal
Summary of the method: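 Dose chemical onto LPS-driven HUVEC/PBMC co-culture; after 24 h, run ELISA for E-selectin; fit up- and down-going responses relative to DMSO control.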

[16] = read-out: Interleukin-8 (IL8), CXCL8 (gene 3576); assay: BSK_LPS_IL8: BioMAP Diversity Plus: LPS Assay for Interleukin-8 (IL8) Biomarker Activity (AID 2283078); settings: primary human HUVEC with PBMC; actives raise or lower the signal
Summary of the method: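 In this LPS system, chemical-treated human umbilical vein endothelium/PBMC co-cultures were harvested at 24 h for IL-8 ELISA.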

[17] = BSK_LPS_SRB: Viability Assessment in the BioMAP Diversity Plus: LPS Assay (AID 2283079); settings: primary human HUVEC with PBMC;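 note: total protein by sulforhodamine B absorbance as a cytotoxicity measure; measured one day after compound addition; fitted in both directions against DMSO so loss or gain of signal counts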
Summary of the method: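 Cytotoxicity endpoint in human endothelial–PBMC co-culture: 24 h exposure, then SRB (0.1%) staining, 560 nm read.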

[18] = read-out: Interleukin-1 alpha (IL1a), IL1A (gene 3552); assay: BSK_LPS_IL1a: BioMAP Diversity Plus: LPS Assay for Interleukin-1 alpha (IL1a) Biomarker Activity (AID 2283080); settings: primary human HUVEC with PBMC; actives raise or lower the signal
Summary of the method: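 Primary human HUVEC and PBMC co-culture stimulated with LPS is dosed and harvested at 24 h. Both increases and decreases in ELISA-measured IL-1a are scored relative to DMSO.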

Measured: AC50

Sequence of E-selectin (Homo sapiens) (P16581 whole entry, looked up): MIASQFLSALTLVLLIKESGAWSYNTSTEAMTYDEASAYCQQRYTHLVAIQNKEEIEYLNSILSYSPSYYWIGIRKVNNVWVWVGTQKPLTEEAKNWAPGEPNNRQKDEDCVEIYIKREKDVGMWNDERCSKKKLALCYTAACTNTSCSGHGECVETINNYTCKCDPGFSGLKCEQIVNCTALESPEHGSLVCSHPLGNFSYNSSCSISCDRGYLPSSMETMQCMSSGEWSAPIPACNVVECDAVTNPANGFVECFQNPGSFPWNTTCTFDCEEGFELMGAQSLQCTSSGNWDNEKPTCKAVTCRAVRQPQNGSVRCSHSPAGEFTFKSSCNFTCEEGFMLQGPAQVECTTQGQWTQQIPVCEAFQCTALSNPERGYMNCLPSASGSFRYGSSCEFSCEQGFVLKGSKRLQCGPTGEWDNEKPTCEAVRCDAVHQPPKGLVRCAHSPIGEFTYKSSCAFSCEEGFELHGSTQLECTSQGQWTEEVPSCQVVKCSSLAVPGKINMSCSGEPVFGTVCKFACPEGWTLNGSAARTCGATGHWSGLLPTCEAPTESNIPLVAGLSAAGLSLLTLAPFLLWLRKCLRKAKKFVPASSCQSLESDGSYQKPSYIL

Cc1cn([C@H]2C[C@H](N=[N+]=[N-])[C@@H](CO)O2)c(=O)[nH]c1=O
not listed: [17] | [18]
inactive: all other assays above

NCc1cccc(C2CCN(C(=O)c3ccc(C#Cc4ccccc4F)o3)CC2)c1
active: [1] 10.1 µM | [2] 11.8 µM | [3] 11.7 µM | [4] 11 µM | [5] 7.78 µM | [6] 7.77 µM | [7] 29.6 µM | [8] 12.4 µM | [9] 5.34 µM | [10] 12.3 µM | [11] 10.4 µM | [12] 20 µM | [13] 11.3 µM | [14] 11.1 µM | CD40, CD40 (gene 958) 8.42 µM | [15] 35.6 µM | [17] 15.3 µM | [18] 17.1 µM

CCCCOC(=O)c1ccc(O)cc1
not listed: [17] | [18]
inactive: all other assays above

CCCCCc1ccc(N)cc1
active: [8] 22 µM | [9] 24.4 µM | [13] 13.7 µM
not listed: [17] | [18]
inactive: all other assays above

CCN(CC)C(=O)c1cc(S(=O)(=O)Cc2ccccc2)c(N2CCC(c3ccccc3)CC2)cc1N(CC)CCN(C)C
active: [6] 4.69 µM | [9] 28 µM | [13] 24 µM | CD40, CD40 (gene 958) 8.94 µM | [15] 27.6 µM | [16] 18.7 µM | [18] 8.53 µM
not listed: [17]
inactive: all other assays above

CC(C)(O)c1ccc(CNC(=O)c2cccnc2Oc2ccc3nonc3c2)cc1
not listed: [16] | [18]
inactive: all other assays above
